What all share (details): mRNA level, 48 h; actives raise or lower the signal
Read-out in assay [1]: cysteine-aspartic acid protease (CASP8), CASP8 (gene 841)
The assay is described as follows: LTEA_HepaRG_CASP8: Life Technologies and Expression Analysis (LTEA) Assay for cysteine-aspartic acid protease (CASP8) using HepaRG (AID 2283480). Put shortly: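 HepaRG, 48 h exposure, duplicate wells; 8 conc, half-log from 100 uM, 0.5% DMSO. Serum-free induction medium. CASP8 mRNA by TaqMan qRT-PCR, norm. ACTB/GAPDH/POLR2A; gain/loss fitted vs DMSO.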

Read-out in assay [2]: Cytochrome P450 (CYP2B6), CYP2B6 (gene 1555)
The assay is described as follows: LTEA_HepaRG_CYP2B6: Life Technologies and Expression Analysis (LTEA) Assay for Cytochrome P450 (CYP2B6) using HepaRG (AID 2283481). Put shortly: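 Read-out is CYP2B6 mRNA by TaqMan qRT-PCR, normalized to three housekeeping genes and fitted bidirectionally against 0.5% DMSO baseline. Human HepaRG cells received test chemicals for 48 h, top concentration 100 uM, half-log dilutions.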

Read-out in assay [3]: Cytochrome P450 2C19 (Homo sapiens) (UniProt P33261)
Nature of the assay: LTEA_HepaRG_CYP2C19: Life Technologies and Expression Analysis (LTEA) Assay for CYP2C19 using HepaRG (AID 2283482). Put shortly: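 HepaRG, 48 h chemical exposure, 8-pt half-log series from 100 uM in 0.5% DMSO, duplicates. Readout: CYP2C19 mRNA by TaqMan qRT-PCR, housekeeping-normalized. Bidirectional fit vs DMSO baseline; phenobarbital 1mM as induction control.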

Read-out in another assay: CYP2C8 (gene 1558)
The assay is described as follows: LTEA_HepaRG_CYP2C8: Life Technologies and Expression Analysis (LTEA) Assay for CYP2C8 using HepaRG (AID 2283483). Put shortly: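 CYP2C8 mRNA induction or loss, by qRT-PCR normalized to ACTB/GAPDH/POLR2A, is read in HepaRG cells after 48 h treatment. Concentrations run from 100 uM down in half-log dilutions, with 0.5% DMSO as vehicle and baseline.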

Read-out in a further assay: CYP2C9 (gene 1559)
The assay is described as follows: LTEA_HepaRG_CYP2C9: Life Technologies and Expression Analysis (LTEA) Assay for CYP2C9 using HepaRG (AID 2283484). The method, boiled down: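 Cells plated 48 h, switched to serum-free induction medium, then treated in duplicate for 48 h at eight concentrations (max 100 uM, 0.5% DMSO). RNA then analysed by qRT-PCR for CYP2C9; curves fitted in both directions relative to DMSO.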

Read-out in another assay: CYP2E1 (gene 1571)
The assay is described as follows: LTEA_HepaRG_CYP2E1: Life Technologies and Expression Analysis (LTEA) Assay for CYP2E1 using HepaRG (AID 2283485). Put shortly: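 Differentiated HepaRG cells were treated in duplicate for 48 h with chemicals in 0.5% DMSO, from 100 uM downward in half-log dilutions. RNA was then analysed by qRT-PCR for CYP2E1 induction or loss.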

Read-out in another assay: CYP4A11 (gene 1579)
The assay is described as follows: LTEA_HepaRG_CYP4A11: Life Technologies and Expression Analysis (LTEA) Assay for CYP4A11 using HepaRG (AID 2283486). The method, boiled down:
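CYP4A11 transcript levels were quantified by TaqMan qRT-PCR after HepaRG human liver cells were treated for 48 hours with test chemicals (top 100 uM, half-log dilutions, 0.5% DMSO). Gain or loss of signal was fitted relative to DMSO.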

Read-out in assay [4]: DNA damage-inducible transcript 3 (DDIT3), DDIT3 (gene 1649)
The assay is described as follows: LTEA_HepaRG_DDIT3: Life Technologies and Expression Analysis (LTEA) Assay for DNA damage-inducible transcript 3 (DDIT3) using HepaRG (AID 2283488). The method, boiled down:
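Changes in DDIT3 transcript, in either direction relative to 0.5% DMSO vehicle, were quantified by TaqMan qRT-PCR after 48 h chemical exposure of HepaRG cells at 8 concentrations, maximum 100 uM.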

Read-out in assay [5]: Cytochrome P450 3A4 (Homo sapiens) (UniProt P08684)
The assay is described as follows: LTEA_HepaRG_CYP3A4: Life Technologies and Expression Analysis (LTEA) Assay for CYP3A4 using HepaRG (AID 2283487). The method, boiled down: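 CYP3A4 transcript measured by TaqMan qRT-PCR and normalized to three housekeeping genes after 48 h chemical exposure of human HepaRG cells. Top concentration 100 uM, half-log steps, 0.5% DMSO vehicle; gain or loss fitted against DMSO baseline.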

Read-out in assay [6]: Pro-epidermal growth factor (Homo sapiens) (UniProt P01133)
Nature of the assay: LTEA_HepaRG_EGF: Life Technologies and Expression Analysis (LTEA) Assay for Epidermal growth factor (EGF) using HepaRG (AID 2283489). Put shortly:
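qRT-PCR readout of EGF transcript after 48 h chemical exposure of HepaRG cells; eight concentrations from 100 uM down in half-log steps, duplicate wells, 0.5% DMSO vehicle. Bidirectional curve fitting against DMSO baseline.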

The structures appear in SMILES notation. Activity calls are given as the source filed them. The calls were made as follows: active = hit-call score of the fitted dose curve at least 0.9, where 1 is the maximum; inactive = score below 0.9.

Chain of Cytochrome P450 2C19 (Homo sapiens) (P33261 whole entry, looked up): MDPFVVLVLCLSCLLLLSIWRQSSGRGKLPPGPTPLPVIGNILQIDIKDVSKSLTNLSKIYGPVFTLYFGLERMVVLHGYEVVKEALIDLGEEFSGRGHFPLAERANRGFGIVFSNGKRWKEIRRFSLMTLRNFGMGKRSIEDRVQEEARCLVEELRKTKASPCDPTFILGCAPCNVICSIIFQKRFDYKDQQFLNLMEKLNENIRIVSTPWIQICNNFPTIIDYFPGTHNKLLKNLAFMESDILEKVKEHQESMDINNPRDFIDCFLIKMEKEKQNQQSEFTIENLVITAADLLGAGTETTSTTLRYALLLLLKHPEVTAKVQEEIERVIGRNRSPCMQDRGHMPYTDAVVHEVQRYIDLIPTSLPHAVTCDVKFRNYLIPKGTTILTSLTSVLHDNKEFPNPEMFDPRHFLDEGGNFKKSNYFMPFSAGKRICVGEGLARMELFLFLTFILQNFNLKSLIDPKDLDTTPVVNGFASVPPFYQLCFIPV
Chain of Cytochrome P450 3A4 (Homo sapiens) (P08684 whole entry, looked up): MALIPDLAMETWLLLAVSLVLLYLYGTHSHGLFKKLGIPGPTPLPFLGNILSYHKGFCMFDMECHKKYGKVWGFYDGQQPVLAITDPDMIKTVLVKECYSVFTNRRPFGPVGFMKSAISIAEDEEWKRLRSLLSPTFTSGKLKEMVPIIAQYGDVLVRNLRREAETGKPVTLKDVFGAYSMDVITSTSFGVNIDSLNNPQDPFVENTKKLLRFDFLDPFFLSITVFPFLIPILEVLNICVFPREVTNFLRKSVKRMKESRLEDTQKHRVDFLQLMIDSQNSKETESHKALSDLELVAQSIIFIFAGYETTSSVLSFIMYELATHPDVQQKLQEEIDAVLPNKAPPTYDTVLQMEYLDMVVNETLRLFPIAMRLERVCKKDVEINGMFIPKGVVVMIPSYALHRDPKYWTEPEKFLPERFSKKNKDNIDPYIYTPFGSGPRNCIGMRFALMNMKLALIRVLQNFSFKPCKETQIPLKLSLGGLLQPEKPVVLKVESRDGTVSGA

With `O=c1n(Cl)c(=O)n(Cl)c(=O)n1Cl`, the result (in [1]; in assay [2]; in [3]; in the assay with CYP2C8 (gene 1558); in the assay with CYP2C9 (gene 1559); with CYP2E1 (gene 1571)) was inactive. Besides, the result (in the assay with CYP4A11 (gene 1579); in [4]) was inactive.
A word on the AC50: it is the concentration at which the activity in the assay is half-maximal. On to `CCOc1cc(C(C)(C)C)ccc1C1COC(c2c(F)cccc2F)=N1` (stereo not given), for which the call (in assay [1]; with CYP2C9 (gene 1559); in assay [6]) was inactive. The concentration at half-maximal activity (AC50) was 8.33 µM (active) in assay [2]; 8.34 µM (active) in assay [3]; 7.92 µM (active) in the assay with CYP2C8 (gene 1558); 18.7 µM (active) in the assay with CYP2E1 (gene 1571); 57.4 µM (active) with CYP4A11 (gene 1579); 4.8 µM (active) in assay [5]. For the same compound, the AC50 in assay [4] is 52.1 µM (active).
Regarding `Nc1cnn(-c2ccccc2)c(=O)c1Cl`, the outcome (in assay [1]; in assay [3]; with CYP2C8 (gene 1558); in the assay with CYP2C9 (gene 1559); with CYP4A11 (gene 1579); in assay [4]) was inactive. For the same compound, the call in assay [6] was inactive. Further, the AC50 was 17.1 µM (active) in assay [2], 9.92 µM (active) with CYP2E1 (gene 1571) and 17.6 µM (active) in assay [5].
On to `COC(=O)NS(=O)(=O)c1ccc(N)cc1`, for which the call (in assay [1]; in assay [2]; in assay [3]; with CYP2C8 (gene 1558); with CYP2C9 (gene 1559); with CYP2E1 (gene 1571)) was inactive. Further, the compound was classed as inactive (in the assay with CYP4A11 (gene 1579); in assay [4]; in assay [6]).
As for `CCSC(=O)N1CCCCCC1`, the compound was classed as inactive (in assay [1]; in assay [3]; with CYP2C8 (gene 1558); in the assay with CYP2C9 (gene 1559); with CYP2E1 (gene 1571); with CYP4A11 (gene 1579)). The result in assay [4] and in assay [6] was inactive. Moreover, the AC50 in [2] was 2.93 µM (active); in [5] it was 30 µM (active).
As to `CS(=O)(=O)c1cc(C(F)(F)F)ccc1C(=O)c1cnoc1C1CC1`, the compound was called inactive (in [1]; in assay [2]; in [3]; in the assay with CYP2C8 (gene 1558); in the assay with CYP2C9 (gene 1559); with CYP4A11 (gene 1579)). The outcome in [4] and in assay [6] was inactive. Also, the AC50 with CYP2E1 (gene 1571) is 9.92 µM (active).
On to `COCc1cnc(C2=NC(C)(C(C)C)C(=O)N2)c(C(=O)O)c1` (stereo not given), for which the compound was classed as inactive (in [1]; in assay [2]; in assay [3]; with CYP2C8 (gene 1558); with CYP2C9 (gene 1559); with CYP2E1 (gene 1571)). Besides, the compound was classed as inactive (in the assay with CYP4A11 (gene 1579); in [4]; in assay [6]).
For the compound `N#Cc1c[nH]cc1-c1cccc2c1OC(F)(F)O2`, the result (in assay [1]; with CYP2C8 (gene 1558); in assay [4]; in [6]) was inactive. In addition, the AC50 in [2] is 32 µM (active); in [3], 93.5 µM (active); with CYP2C9 (gene 1559) it was 50 µM (active); in the assay with CYP2E1 (gene 1571) it was 76 µM (active); with CYP4A11 (gene 1579) it was 85.2 µM (active); in [5], 9.76 µM (active).
For the compound `CO/N=C(/C1=NOCCO1)c1ccccc1Oc1ncnc(Oc2ccccc2Cl)c1F`, the result in assay [1] and in assay [6] was inactive. The AC50 was 21.1 µM (active) in [2]; 29.5 µM (active) in assay [3]; 25.8 µM (active) with CYP2C8 (gene 1558); 25.2 µM (active) in the assay with CYP2C9 (gene 1559); 7.94 µM (active) with CYP2E1 (gene 1571); 14.2 µM (active) in the assay with CYP4A11 (gene 1579). In addition, the AC50 in assay [5] was 30.5 µM (active); in assay [4], 25.1 µM (active).
With `CCNP(=S)(OC)O/C(C)=C/C(=O)OC(C)C` (stereo not given), the call (in assay [1]; with CYP2C9 (gene 1559); in assay [4]; in assay [6]) was inactive. Moreover, the AC50 in assay [2] is 5.19 µM (active); in assay [3], 8.66 µM (active); with CYP2C8 (gene 1558), 12.9 µM (active); in the assay with CYP2E1 (gene 1571) it was 34.8 µM (active); with CYP4A11 (gene 1579), 68.4 µM (active).
`CCCCC(O)(Cn1cncn1)c1ccc(Cl)cc1Cl` (stereo not given): the compound was classed as inactive in assay [1] and in assay [6]. Further, the AC50 in [2] was 80.1 µM (active); in [3], 83.2 µM (active); with CYP2C8 (gene 1558), 78.5 µM (active); with CYP2C9 (gene 1559), 73.8 µM (active); with CYP2E1 (gene 1571), 46.4 µM (active); in the assay with CYP4A11 (gene 1579) it was 59 µM (active). Moreover, the AC50 in assay [5] is 85.6 µM (active); in assay [4], 77.4 µM (active).
Consider `CCOC(=O)C(C)OC(=O)c1cc(Oc2ccc(C(F)(F)F)cc2Cl)ccc1[N+](=O)[O-]` (stereo not given), for which the compound was classed as inactive (in assay [1]; in the assay with CYP2C9 (gene 1559); in assay [4]; in [6]). The AC50 was 11.5 µM (active) in assay [2]; 12.9 µM (active) in assay [3]; 12.8 µM (active) with CYP2C8 (gene 1558); 36.6 µM (active) in the assay with CYP2E1 (gene 1571); 0.598 µM (active) with CYP4A11 (gene 1579).
For `CC(C)N1C(=O)N(c2ccccc2)CSC1=NC(C)(C)C`, the call in [1] and in [6] was inactive. Also, the AC50 in assay [2] was 89.3 µM (active); in assay [3], 11.4 µM (active); with CYP2C8 (gene 1558), 84.2 µM (active); with CYP2C9 (gene 1559) it was 83.3 µM (active); with CYP2E1 (gene 1571), 63.5 µM (active); with CYP4A11 (gene 1579) it was 67.6 µM (active). For the same compound, the AC50 in [4] was 73.8 µM (active).
For the compound `COC(=O)N(C(=O)N1CO[C@@]2(C(=O)OC)Cc3cc(Cl)ccc3C2=N1)c1ccc(OC(F)(F)F)cc1`, the result (in assay [1]; with CYP2C8 (gene 1558); in [4]; in [6]) was inactive. The AC50 is 0.89 µM (active) in assay [2]; 9.46 µM (active) in [3]; 64.8 µM (active) with CYP2C9 (gene 1559); 24 µM (active) in the assay with CYP2E1 (gene 1571); 25.6 µM (active) in the assay with CYP4A11 (gene 1579); 9.42 µM (active) in assay [5].
For the compound `CCOP(=S)(OCC)Oc1nc(Cl)n(C(C)C)n1`, the compound was classed as inactive (in assay [1]; with CYP2C8 (gene 1558); with CYP2C9 (gene 1559); in assay [4]; in assay [6]). The AC50 in assay [2] was 1.78 µM (active); in assay [3], 12.7 µM (active); with CYP2E1 (gene 1571), 26.5 µM (active); with CYP4A11 (gene 1579) it was 42.3 µM (active).
Take `COP(=S)(OC)Oc1ccc([N+](=O)[O-])c(C)c1`: the call (in [1]; in assay [3]; in the assay with CYP2C8 (gene 1558); in the assay with CYP2C9 (gene 1559); with CYP2E1 (gene 1571); in the assay with CYP4A11 (gene 1579)) was inactive. The result in [5], in [4] and in assay [6] was inactive. The AC50 in assay [2] is 4.75 µM (active).
`Clc1cccc(C(Cl)(Cl)Cl)n1`: the compound was classed as inactive (in assay [1]; in assay [3]; with CYP2C8 (gene 1558); with CYP2C9 (gene 1559); with CYP2E1 (gene 1571); with CYP4A11 (gene 1579)). In addition, the call in assay [5], in [4] and in assay [6] was inactive. Further, in assay [2], the half-maximal activity concentration (AC50) was 2.9 µM (active).
Turning to `Nc1c(Cl)c(Cl)nc(C(=O)O)c1Cl`, the call (in assay [1]; in assay [2]; in assay [3]; with CYP2C8 (gene 1558); in the assay with CYP2C9 (gene 1559); with CYP2E1 (gene 1571)) was inactive. Moreover, the compound was classed as inactive (with CYP4A11 (gene 1579); in assay [4]; in [6]).

(Values after PubChem BioAssay (EPA / NIEHS).)
